We go through 6 sequences from publication PMC4081100, “A DNA-binding-site landscape and regulatory network analysis for NAC transcription factors in Arabidopsis thaliana”.

Holding throughout (experiment): universal protein binding microarray (PBM); transcription factors of Arabidopsis thaliana; high values mean tight binding
What all share (conditions): protein: recombinant; tags: GST; chain copies: 2; dsDNA, one strand shown

In test [1] the target is T1, GST-ANAC092(1-176) (Arabidopsis thaliana, UniProt Q9FKA0 1-176).
T1 sequence: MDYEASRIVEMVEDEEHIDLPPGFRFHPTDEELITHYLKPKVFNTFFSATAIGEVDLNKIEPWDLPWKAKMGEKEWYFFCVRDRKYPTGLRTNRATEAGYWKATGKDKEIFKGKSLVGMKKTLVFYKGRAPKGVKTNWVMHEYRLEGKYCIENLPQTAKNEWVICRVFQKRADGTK
A digest of the protocol:
(§1)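 GST-tagged NAC-domain, full-length or DNA-binding-domain proteins were induced in cells, with zinc acetate added for zinc-finger proteins. They were purified on glutathione–Sepharose 4B and quantified by A280 or anti-GST western blot. Each was applied at 200 to 500 nM final, in duplicate, to custom all-10-mer Agilent 4 × 180K arrays made double-stranded by primer extension, with gapped and ungapped 8-mers scored. Binding is the normalised enrichment score (E-score).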

Test [2] concerns the target GST-NTL6(1-168) (Arabidopsis thaliana, UniProt Q9SCK6 1-168). In short, it runs like this: as §1
In test [3] the target is T2, GST-ANAC019 NAC domain (Arabidopsis thaliana, UniProt Q9C932 14-162).
T2 sequence: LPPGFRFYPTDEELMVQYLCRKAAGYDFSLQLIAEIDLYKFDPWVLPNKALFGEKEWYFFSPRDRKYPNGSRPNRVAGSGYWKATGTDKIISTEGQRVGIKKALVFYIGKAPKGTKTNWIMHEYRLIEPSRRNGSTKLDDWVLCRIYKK
A digest of the protocol:
as §1

Test [4] has as its target T3, GST-ANAC055(1-171) (Arabidopsis thaliana, UniProt Q9LDY8 1-171).
T3 sequence: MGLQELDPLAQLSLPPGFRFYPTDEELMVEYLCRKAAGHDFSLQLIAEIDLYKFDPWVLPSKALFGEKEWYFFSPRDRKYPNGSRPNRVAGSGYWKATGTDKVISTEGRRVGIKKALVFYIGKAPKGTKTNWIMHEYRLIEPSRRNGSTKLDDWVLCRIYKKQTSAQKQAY
A digest of the protocol: as §1

Test [5] concerns the target T4, GST-ATAF1 NAC domain (Arabidopsis thaliana, UniProt Q39013 7-158).
T4 sequence: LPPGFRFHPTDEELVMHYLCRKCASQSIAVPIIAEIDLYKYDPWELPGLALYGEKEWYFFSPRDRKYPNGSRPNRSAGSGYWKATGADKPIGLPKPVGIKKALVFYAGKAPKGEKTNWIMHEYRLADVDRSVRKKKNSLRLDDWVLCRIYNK
A digest of the protocol: as §1

The target of test [6] is T5, GST-ANAC092(1-285) full length (Arabidopsis thaliana, UniProt Q9FKA0 1-285).
T5 sequence: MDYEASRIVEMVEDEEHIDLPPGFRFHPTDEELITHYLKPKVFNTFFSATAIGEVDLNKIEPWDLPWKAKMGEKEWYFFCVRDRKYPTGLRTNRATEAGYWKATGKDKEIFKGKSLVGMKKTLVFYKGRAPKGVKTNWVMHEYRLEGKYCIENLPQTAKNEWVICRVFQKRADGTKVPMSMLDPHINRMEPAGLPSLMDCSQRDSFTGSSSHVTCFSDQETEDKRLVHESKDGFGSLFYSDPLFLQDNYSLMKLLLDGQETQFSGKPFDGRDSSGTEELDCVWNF
In short, it runs like this: as §1

The target of test [7] is T6, GST-NAP(1-166) (Arabidopsis thaliana, UniProt O49255 1-166).
T6 sequence: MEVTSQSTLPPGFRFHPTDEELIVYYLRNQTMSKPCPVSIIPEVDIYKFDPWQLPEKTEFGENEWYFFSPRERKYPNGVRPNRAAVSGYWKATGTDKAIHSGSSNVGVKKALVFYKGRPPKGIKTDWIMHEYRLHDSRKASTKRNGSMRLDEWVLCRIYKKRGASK
In short, it runs like this: as §1

Test [8] addresses T7, GST-NST2(1-184) (Arabidopsis thaliana, UniProt Q9M274 1-184).
T7 sequence: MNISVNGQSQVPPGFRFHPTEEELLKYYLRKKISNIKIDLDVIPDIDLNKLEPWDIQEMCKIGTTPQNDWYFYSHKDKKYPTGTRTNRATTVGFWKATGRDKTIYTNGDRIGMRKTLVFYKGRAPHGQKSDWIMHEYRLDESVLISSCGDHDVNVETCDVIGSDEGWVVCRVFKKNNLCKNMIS
In short, it runs like this: as §1

The target of test [9] is T8, GST-NTL8 NAC domain (Arabidopsis thaliana, UniProt Q9XIN7 14-156).
T8 sequence: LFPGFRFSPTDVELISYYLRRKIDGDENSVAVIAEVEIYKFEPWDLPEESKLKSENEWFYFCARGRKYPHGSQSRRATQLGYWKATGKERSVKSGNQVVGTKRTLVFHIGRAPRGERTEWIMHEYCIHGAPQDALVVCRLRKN
A digest of the protocol: as §1

The target of test [10] is T9, GST-SND1(1-203) (Arabidopsis thaliana, UniProt Q9LPI7 1-203).
T9 sequence: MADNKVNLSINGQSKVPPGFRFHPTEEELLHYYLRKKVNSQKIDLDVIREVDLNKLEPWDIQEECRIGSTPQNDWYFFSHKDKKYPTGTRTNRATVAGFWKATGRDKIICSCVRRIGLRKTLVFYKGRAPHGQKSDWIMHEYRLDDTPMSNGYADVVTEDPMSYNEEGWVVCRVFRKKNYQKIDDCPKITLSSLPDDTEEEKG
In short, it runs like this:
as §1

In test [11] the target is T10, GST-VND3 NAC domain (Arabidopsis thaliana, UniProt Q9FH59 12-162).
T10 sequence: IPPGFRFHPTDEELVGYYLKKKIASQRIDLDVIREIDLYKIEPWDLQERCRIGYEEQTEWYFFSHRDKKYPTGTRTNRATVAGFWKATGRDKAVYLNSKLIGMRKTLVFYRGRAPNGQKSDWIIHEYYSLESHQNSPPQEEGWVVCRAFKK
In short, it runs like this:
as §1

In test [12] the target is T11, GST-VND7 NAC domain (Arabidopsis thaliana, UniProt Q9C8W9 9-158).
T11 sequence: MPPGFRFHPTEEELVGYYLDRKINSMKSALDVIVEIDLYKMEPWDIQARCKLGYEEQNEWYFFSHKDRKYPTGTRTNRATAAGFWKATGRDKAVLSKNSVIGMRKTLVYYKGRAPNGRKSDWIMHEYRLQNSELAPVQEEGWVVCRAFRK
A digest of the protocol:
as §1

Chain of GST-NTL6(1-168) (Q9SCK6 1-168): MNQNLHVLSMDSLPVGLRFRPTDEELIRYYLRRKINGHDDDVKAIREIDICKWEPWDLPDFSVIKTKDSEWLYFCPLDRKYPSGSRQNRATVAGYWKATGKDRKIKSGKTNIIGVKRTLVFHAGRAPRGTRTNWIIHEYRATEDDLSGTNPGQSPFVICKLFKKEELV

ACGCAACT: the binding signal stood at 0.472 E-score in test [1]; 0.105 E-score in test [2]; 0.477 E-score in test [3]; 0.433 E-score in test [4]; 0.416 E-score in test [5]; 0.472 E-score in test [6]. In addition, the binding signal in [7] is 0.478 E-score; in test [8] it was 0.39 E-score; in test [9] it was 0.0824 E-score; in [10], 0.422 E-score; in test [11], 0.462 E-score; in test [12] it was 0.462 E-score.

For the sequence ACGTAACT, the binding signal in test [1] was 0.443 E-score; in test [2] it was 0.174 E-score; in [3] it was 0.48 E-score; in test [4], 0.451 E-score; in test [5] it was 0.444 E-score; in [6], 0.424 E-score. Besides, the binding signal in [7] was found to be 0.474 E-score; in [8], 0.251 E-score; in test [9] it was 0.247 E-score; in test [10], 0.325 E-score; in [11], 0.466 E-score; in test [12], 0.474 E-score.

Turning to CGTTTCCC, the binding signal in [1] was determined as 0.244 E-score; in test [2] it was 0.14 E-score; in [3] it was 0.176 E-score; in test [4], 0.176 E-score; in test [5] it was 0.108 E-score; in test [6], 0.274 E-score. The binding signal in test [7] stood at 0.28 E-score; in test [8], 0.0635 E-score; in [9], 0.422 E-score; in test [10], 0.265 E-score; in test [11], 0.179 E-score; in test [12] it was 0.186 E-score.

Consider ATTGAGTA, for which the binding signal stood at 0.329 E-score in test [1]; 0.135 E-score in test [2]; 0.143 E-score in test [3]; 0.176 E-score in [4]; 0.251 E-score in [5]; 0.365 E-score in test [6]. The binding signal in test [7] is 0.0897 E-score; in test [8], 0.312 E-score; in test [9] it was 0.129 E-score; in test [10], 0.404 E-score; in [11] it was 0.282 E-score; in test [12] it was 0.258 E-score.

As for TACGTAAA, the binding signal in test [1] worked out at 0.427 E-score; in test [2], 0.095 E-score; in test [3], 0.43 E-score; in test [4], 0.384 E-score; in test [5], 0.377 E-score; in test [6], 0.444 E-score. In addition, the binding signal in [7] turned out to be 0.399 E-score; in test [8], 0.261 E-score; in test [9] it was 0.172 E-score; in [10] it was 0.43 E-score; in [11], 0.421 E-score; in [12], 0.43 E-score.

With ACGTAACC, the binding signal in test [1] came to 0.442 E-score; in [2], 0.149 E-score; in test [3] it was 0.389 E-score; in test [4] it was 0.412 E-score; in test [5], 0.389 E-score; in test [6], 0.463 E-score. The binding signal in test [7] is 0.43 E-score; in test [8] it was 0.338 E-score; in test [9], 0.328 E-score; in test [10] it was 0.392 E-score; in [11], 0.409 E-score; in [12], 0.414 E-score.
